# Test results from ChEMBL document CHEMBL3988442, “University of Dundee, Small-Polar-MMV Screening Library” (2021).
# Target: AMP-activated protein kinase, AMPK (Homo sapiens) (UniProt P54646+O43741+P54619+Q9UGJ0+Q9Y478+Q13131+Q9UGI9)
# Assay: AMP-dependent Kinase enzyme assay. An in vitro enzyme assay that detects ADP turnover that is directly proportional to AMPK activity. This uses naive AMPK that is activated during the assay with MK-8722
# Format: functional
# Design: scale not given: direction of the effect not stated beside the values
# Conditions: 30 µM
row,Structure (SMILES),Percent Effect [%]
1,O=C(C1CCCOC1)N1CCN(CC(F)(F)F)c2ccccc21 (stereo not given),6.14
2,CCc1cc(N2CCC(NCCc3ccc(C)o3)CC2)nc(C)n1,5.69
3,Cc1nccc(CNC(=O)NCCC(=O)N2CCCc3ccccc32)n1,-8.67
4,COc1nc(C)ccc1CNC(=O)NC(c1ncc(C)s1)C1CC1 (stereo not given),-2.14
5,CN(Cc1ccccc1)c1cnn(CC2CCCCO2)c(=O)c1 (stereo not given),7.07
6,COCCNC(=O)N1CCN(c2cc(F)ccc2F)CC1,7.95
7,COc1ccc(OC)c(C(=O)Nc2cccnc2-n2cncn2)c1,2.13
8,CN(CCOc1ccccc1)C(=O)Nc1cccn(C)c1=O,-59.2
9,CCC(C)(CC(=O)OC)NCc1nc(C)no1 (stereo not given),-1.72
10,CCCc1cc(=O)[nH]c(-n2nc(-c3cccs3)cc2N)n1,-6.1
11,CN(Cc1ccc(C#N)cc1)CC1CCS(=O)(=O)C1 (stereo not given),7.17
12,CCCn1cc(NC(=O)Nc2ccc(F)c(C(=O)NC)c2)cn1,8.23
13,CCNC(=O)C1CCN(Cc2ccc(C(=O)Nc3nnc(C)s3)cc2)C1 (stereo not given),-2.87
14,O=S(=O)(c1ccccc1N1CC(n2cccn2)C1)C(F)(F)F,16
15,CCCc1nnc(N2CCN(C3CCCC3)CC2)o1,3.52
16,CS(=O)(=O)c1ccc(CN2C[C@H]3CC[C@@H]2CN(c2ncccn2)C3)cc1,9.64
17,CCN(CC)C(=O)CN1CCCC1C(=O)N(C)C (stereo not given),-2.41
18,Cc1ccc(OCc2occc2C(=O)N2CCOC(C(=O)O)C2)cc1 (stereo not given),2.93
19,Cc1cc(C(=O)N2CCN(c3ncc4c(n3)CCOC4)CC2)sc1C,16.3
20,NC(=O)COc1cccc(Cn2cccn2)c1,-6.59

row,Structure (SMILES),Percent Effect [%]
1,CCN(Cc1cnn(CC)c1)Cc1c(Cl)cncc1Cl,6.24
2,CN(C)C(=O)CN1CCC(c2c(C(N)=O)sc3ncccc23)C1 (stereo not given),14.7
3,Cc1nccc(CNC(=O)NC(c2ncc(C)s2)C2CC2)n1 (stereo not given),0.262
4,CC(C)C(NC(=O)C1CC1)c1cc(O)nc(-c2cccnc2)n1 (stereo not given),6.3
5,CC(C)(CNc1cccc(Cl)c1)NC(=O)C1CCCN(CC(N)=O)C1 (stereo not given),40.1
6,COCC[C@]1(O)CCN(CC(=O)NCc2ccccc2C)C[C@H]1C,8.23
7,CCOc1ccc(Cl)cc1CCNC(=O)Cn1ccccc1=O,16.7
8,Cc1cc(C2CCCN(CC(=O)N3CCCc4ccccc43)C2)n[nH]1 (stereo not given),-5.06
9,CNS(=O)(=O)CC(=O)N(C1CC1)C1Cc2ccccc2C1,-3.11
10,Cc1cc(-n2cccn2)ccc1CN1C[C@@H](CN(C)C)[C@@H](CO)C1,-2
11,Cc1cnn(C2CN(c3nc(-c4ccncc4)nc4c3CCC4)C2)c1,4.55
12,CCCOc1cc(CNC(=O)Nc2ccccn2)ccn1,7.59
13,CSCC(C)(O)CNS(=O)(=O)c1ccc(Br)cc1 (stereo not given),-4.9
14,Cc1cc(C(=O)N2CCNC(=O)CC2)c(C)n1CC(F)(F)F,-2.89
15,NC1CCCN(Cc2cccc(C(F)(F)F)c2)C1=O (stereo not given),-0.911
16,CN1CCCCC1Cc1nc2c(cc1C(N)=O)CCC2 (stereo not given),-4.26
17,Cc1cc(C)n(CC2CCN(CC(O)Cn3cccn3)CC2)n1 (stereo not given),-0.567
18,CNc1cc2c(nn1)CCN(C(=O)c1ccc(-n3cccn3)nc1)C2,-15.7
19,COc1ccc(CCC(=O)N2CCN(c3nc(C)ns3)CC2)cc1,-3.26
20,OCc1csc(N2C[C@@H](CN3CCCCCC3)[C@@H](CO)C2)n1,-3.32
